According to the supplement of paper PMC6522484:
± gives the standard deviation of the averaged measurements.

Assays:
[1] = system: DLD1; assay: cell viability (CellTiter-Glo) relative to plate median (fraction of plate median); higher = more viable cells; details: 5 µM; treatment time 24 h; reporter: 7TFP
How it was run: (§1)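 Per-well firefly luciferase or CellTiterGlo luminescence, normalised to the plate median, is what is reported. It was measured in colorectal cancer cells with stable lentiviral TCF/Wnt firefly luciferase reporters after a 24 h treatment with library compounds at a final 5 µM. The mean of two independent replicates is given.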

[2] = system: HCT116; assay: as above; details: 5 µM; treatment time 24 h; reporter: TCF4/Wnt
How it was run: as §1

[3] = system: SW480; assay: as above; details: 5 µM; treatment time 24 h; reporter: 7TFP
How it was run: as §1

[4] = system: DLD1; assay: TCF/Wnt firefly luciferase reporter signal relative to plate median (fraction of plate median); higher = higher Wnt reporter signal; details: 5 µM; treatment time 24 h; reporter: 7TFP
How it was run: as §1

[5] = system: SW480; assay: as above; details: 5 µM; treatment time 24 h; reporter: 7TFP
How it was run: as §1

[6] = system: DLD1; assay: TCF/Wnt firefly luciferase reporter signal relative to plate median (fraction of plate median); higher = higher Wnt reporter signal; details: 10 µM, treatment time 24 h
How it was run: (§2)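 Colorectal cancer cells expressing a stably transduced lentiviral TCF/Wnt firefly luciferase reporter were treated in 384-well plates with kinase inhibitor library compounds at a final 10 µM for 24 h. Firefly luciferase or CellTiterGlo luminescence was then read on parallel plates. Well signals were normalised to the plate median (webcellHTS2, additive, no log transformation) and averaged over two independent replicates.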

[7] = system: HCT116; assay: as above; details: 10 µM; treatment time 24 h; reporter: TCF4/Wnt
How it was run: as §2

[8] = system: SW480; assay: as above; details: 10 µM; treatment time 24 h; reporter: 7TFP
How it was run: as §2

Structure (SMILES)	cell viability [1]	cell viability [2]	cell viability [3]	TCF/Wnt firefly luciferase reporter signal [4]	TCF/Wnt firefly luciferase reporter signal [5]	TCF/Wnt firefly luciferase reporter signal ([6]; reporter: 7TFP)	TCF/Wnt firefly luciferase reporter signal ([6]; reporter: TCF4/Wnt)	TCF/Wnt firefly luciferase reporter signal [7]	TCF/Wnt firefly luciferase reporter signal [8]
O=C1C[C@@H](c2ccc(O)cc2)Oc2cc(O)cc(O)c21	1.045 ± 0.0071	1.055 ± 0.0071	1.03	1.015 ± 0.0071	1.04 ± 0.021	–	–	–	–
C/C=C/CCC(=O)c1cc(C)c(O)cc1O [Sohirnone A]	1.04 ± 0.09	1.06 ± 0.1	0.9585 ± 0.0078	1.02 ± 0.082	0.969 ± 0.044	–	–	–	–
O=C1[C@@H]2CCCN2C(=O)[C@@H]2CCCN12 [Cyclo(Prolylprolyl)]	0.978 ± 0.0071	1.03 ± 0.065	0.9595 ± 0.0078	0.811 ± 0.15	1.01 ± 0.05	–	–	–	–
COc1c(O)cc2c(c1O)[C@@H]1O[C@H](CO)[C@@H](O)[C@H](O)[C@H]1OC2=O	0.966 ± 0.049	0.912 ± 0.039	1.02 ± 0.04	0.981 ± 0.14	1.09 ± 0.092	–	–	–	–
CC(=O)O[C@H]1CC[C@@]2(C)[C@@H](CC[C@@H]3[C@@H]2CC(=O)[C@]2(C)[C@@H]4[C@H](C[C@@H]32)O[C@]2(CC[C@@H](C)CO2)[C@H]4C)C1	0.907 ± 0.018	0.934 ± 0.047	0.9615 ± 0.0035	0.858 ± 0.038	0.995 ± 0.16	–	–	–	–
Cc1cc2c(s1)Nc1ccccc1N=C2N1CCN(C)CC1	0.979 ± 0.0057	1.14 ± 0.12	1.03 ± 0.063	1.05 ± 0.071	–	–	–	–	–
CC(=O)OCC(=O)[C@@]1(O)CC[C@H]2[C@@H]3CCC4=CC(=O)CC[C@]4(C)[C@@]3(F)[C@@H](O)C[C@@]21C	0.975 ± 0.027	1.07 ± 0.085	0.995 ± 0.022	1.06	1.07 ± 0.11	–	–	–	–
CC(=O)Nc1cc2nc3ccccc3oc-2cc1=O [N-Acetylquestiomycin A]	0.985 ± 0.092	1.1 ± 0.057	1.06 ± 0.087	1.24 ± 0.12	1.145 ± 0.0071	–	–	–	–
Cc1ccccc1-n1c(Cn2nc(-c3cccc(O)c3)c3c(N)ncnc32)nc2cccc(C)c2c1=O	–	–	–	–	–	1.07 ± 0.042	0.89 ± 0.021	0.841 ± 0.44	1.07 ± 0.12
COc1ccc(CN(CCN(C)C)c2ccccn2)cc1	1.07 ± 0.057	1.01 ± 0.14	1.08 ± 0.021	0.96 ± 0.071	1.13 ± 0.014	–	–	–	–
OCCN1CCN(CCCN2c3ccccc3Sc3ccc(C(F)(F)F)cc32)CC1	0.902 ± 0.082	0.973 ± 0.019	1.05 ± 0.09	0.927 ± 0.12	1.04 ± 0.1	–	–	–	–
O=C(O)CCC(=O)OC[C@@H](NC(=O)C(Cl)Cl)[C@H](O)c1ccc([N+](=O)[O-])cc1	1 ± 0.12	0.895 ± 0.04	0.977 ± 0.027	0.838 ± 0.044	0.97 ± 0.022	–	–	–	–
COc1cc(/C=C/C(=O)O)ccc1O	1.004 ± 0.0092	1.11 ± 0.057	1.01 ± 0.038	0.972 ± 0.069	1.12 ± 0.078	–	–	–	–
COc1ccc(-c2cc(=O)c3cc(OC)ccc3o2)cc1	0.967 ± 0.031	0.964 ± 0.065	0.998 ± 0.059	1.17 ± 0.057	1.33 ± 0.014	–	–	–	–
CC(C)[C@@H](C)/C=C/[C@@H](C)[C@H]1CC[C@H]2C3=CC=C4C[C@@H](O)CC[C@]4(C)[C@H]3CC[C@]12C	1.05 ± 0.05	1.03 ± 0.14	1.14 ± 0.099	0.912 ± 0.079	1 ± 0.083	–	–	–	–
CCOc1ccc2nc3cc(N)ccc3c(N)c2c1	1.02 ± 0.11	1.02 ± 0.074	0.999 ± 0.016	1.1 ± 0.085	0.925 ± 0.013	–	–	–	–
CC(=O)C12OC(C)(c3ccccc3)OC1CC1C3CCC4=CC(=O)CCC4(C)C3CCC12C (stereo not drawn)	0.963 ± 0.039	0.987 ± 0.033	0.976 ± 0.035	0.977 ± 0.061	0.939 ± 0.067	–	–	–	–
CC(=O)O[C@H](CC(=O)[O-])C[N+](C)(C)C	1.06 ± 0.05	0.958 ± 0.044	0.956 ± 0.043	0.94 ± 0.073	0.996 ± 0.0057	–	–	–	–
Cc1onc(-c2c(Cl)cccc2Cl)c1C(=O)N[C@@H]1C(=O)N2[C@@H]1SC(C)(C)[C@@H]2C(=O)O	0.935 ± 0.027	1.05 ± 0.073	0.972 ± 0.036	1 ± 0.042	1.15 ± 0.16	–	–	–	–
